Test results from PubChem BioAssay AID1220 (Sanford-Burnham Center for Chemical Genomics, 2008).
About 1,300 (0.68%) of roughly 190,000 compounds were called active. Only a selection was taken, and actives are over-represented in it overall. A number with no mark means an inactive call. No stated cut-off is given here; in the data, active means inhibition above about 50%; inactive means the rest.

These compounds were tested against Mannose-6-phosphate isomerase (Homo sapiens) (UniProt P34949) (assay: human PMI inhibitors, high substrate, primary screen, biochemical, fluorescence intensity, high mannose 6-phosphate (AID 1220)). Details: recombinant PMI enzyme, coupled fluorescence intensity; at 20 µM; stronger effect = higher value.
Chain of Mannose-6-phosphate isomerase (Homo sapiens) (P34949 whole entry, looked up): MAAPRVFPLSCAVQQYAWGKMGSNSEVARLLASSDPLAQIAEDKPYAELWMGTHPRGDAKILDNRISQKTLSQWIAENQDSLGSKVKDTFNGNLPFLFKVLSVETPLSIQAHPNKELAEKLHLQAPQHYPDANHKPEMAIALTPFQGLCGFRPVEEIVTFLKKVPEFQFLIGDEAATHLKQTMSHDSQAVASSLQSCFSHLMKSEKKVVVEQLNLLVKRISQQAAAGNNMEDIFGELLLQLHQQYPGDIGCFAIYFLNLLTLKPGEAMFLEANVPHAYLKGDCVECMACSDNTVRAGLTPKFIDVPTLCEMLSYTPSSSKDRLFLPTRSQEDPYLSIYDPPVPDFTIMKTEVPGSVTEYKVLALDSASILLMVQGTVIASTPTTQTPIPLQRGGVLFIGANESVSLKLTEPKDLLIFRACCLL

Structure (SMILES)	inhibition
CCOc1cc(C2C(C#N)=C(N)Oc3n[nH]c(-c4ccncc4)c32)cc([N+](=O)[O-])c1O (configuration not stated)	24.5%
Cc1onc(-c2ccccc2Cl)c1C(=O)N1CCOC12CCCCC2	-6.1%
O=c1c2ccccc2c2ccccc2c(=O)n1-c1ccccc1	-1.1%
Oc1ccc2ccccc2c1C=Nc1ccc(N2CCOCC2)cc1	29%
COc1ccc(C)cc1NC(=O)CN(C)S(=O)(=O)c1cccs1	1.9%
Cc1ccc(-n2nc(C)c(/C=N/NC(=O)c3cccnc3)c2Cl)cc1	15.6%
O=C(CCN1C(=O)/C(=C/C=C/c2ccccc2)SC1=S)Nc1cccnc1	1.5%
COc1cc2c(=O)c(-c3ccc(O)cc3)coc2cc1OC1OC(CO)C(O)C(O)C1O (configuration not stated)	12.9%
NC(=O)C1CCN(c2ncccc2[N+](=O)[O-])CC1	-3.3%
CCc1ccccc1N1CC23C=CC(O2)C(C(=O)OCC(C)C)C3C1=O (configuration not stated)	7.8%
Cc1ccc2nsnc2c1S(=O)(=O)N(Cc1cc2cccc(C)c2[nH]c1=O)CC1CCCO1 (configuration not stated)	10.3%
Cc1oc(/N=C/c2cccc3ccccc23)c(C#N)c1C	20.1%
COC(=O)c1ccc(NC(=S)NC2c3ccccc3CC2O)cc1 (configuration not stated)	15.2%
CCn1cc(C(=O)O)c(=O)c2cnc(N3CCNCC3)nc21	14.5%
O=C1NC(c2ccc(-c3ccccc3[N+](=O)[O-])o2)C(C(=O)c2ccc(F)cc2)C(O)(C(F)(F)F)N1 (configuration not stated)	42.1%
C(=N\Nc1nc2ccccc2[nH]1)/c1ccccn1	-33.9%
CN(C)N1C(N)=C(C#N)C(c2cccnc2)C2=C1CCCC2=O (configuration not stated)	57.9% (active)
N#CCC1c2ccccc2CCN1C(=O)Nc1cccc(Cl)c1 (configuration not stated)	15.2%
C/C(=C\C(=O)Nc1cc(C)on1)c1ccccc1	15.6%
CCN1C(=O)C(CC(=O)Nc2ccccc2)S/C1=N\c1ccccn1 (configuration not stated)	-2.2%
CCC(C)c1ccc(O)c(N)c1 (configuration not stated)	31.5%
COc1ccc(-n2c(SCC(=O)Nc3nccs3)nc3c(c2=O)SCC3)cc1	11.9%

Structure (SMILES)	inhibition
N#CC1=C2SCN(c3ccccc3)CN2C(=O)CC1c1ccccc1Cl (configuration not stated)	-41%
CCOc1cc(NC(=S)NCCCN2CCOCC2)c(OCC)cc1NC(=O)c1cccs1	56.1% (active)
Cc1cc(O)ccc1Nc1nc(-c2sc(N)nc2C)cs1	2%
COc1ccc(C(=O)Oc2cccc3cccnc23)cc1[N+](=O)[O-]	51.9% (active)
CCOC(=O)c1c(C)oc2ccc(O)c(CN3CCCCC3)c12	6.2%
Cc1ccc(S(=O)(=O)c2c(N)n(CCCO)c3nc4ccccc4nc23)cc1	8.6%
Cc1ccc(C(=O)Oc2ccccc2N2C(=O)C3C4CCC(C4)C3C2=O)cc1 (configuration not stated)	0.7%
Fc1ccccc1COc1ccc2ccccc2c1CNc1nn[nH]n1	-1.6%
CC(C)/C(=N/Nc1ccccc1[N+](=O)[O-])c1ccccc1	54.4% (active)
COc1ccc(CCN2CC(C#N)=C3c4cc(OC)c(OC)cc4CCN3C2)cc1OC	21.4%
C#CC(CC)(CC)NC(=O)Nc1ccccc1C(=O)OC	64.6% (active)
COC1(NS(=O)(=O)c2ccc(Br)cc2)C(C)=CC(=O)C=C1C	55.3% (active)
COc1ccc(OC)c(-c2csc(NC(=O)c3ccc(OCC4CCCO4)cc3)n2)c1 (configuration not stated)	104% (active)
O=C1S/C(=C\c2ccc(N3CCOCC3)o2)C(=O)N1Cc1c(F)cccc1Cl	56.3% (active)
CN1CCN(c2ccc(Cl)cc2NC(=O)CCN2C(=O)c3ccccc3C2=O)CC1	-10.2%
CCOC(=O)C1(Cc2ccccc2C)CCCN(Cc2ccc(NC(C)=O)cc2)C1 (configuration not stated)	-4.1%
CCOC(=O)N1CCC(NS(=O)(=O)c2ccc3c(c2)CCN3C(C)=O)CC1	2.5%
CCCCNc1nc(CC)c2c(c1C#N)CCCC2	-5.9%
CCN(C(=O)COc1cccc2cccnc12)C1CCS(=O)(=O)C1 (configuration not stated)	63.2% (active)
CCN(CC)S(=O)(=O)c1cccc(C(=O)N/N=C/c2ccc(OC)c(O)c2)c1	6.1%
CC1=C(Sc2nc3ccccc3[nH]2)C(=O)NC(C)(C)C1	0.2%
CCCC(=O)NC(c1ccc(OC)c(OC)c1)c1c(O)ccc2ccccc12 (configuration not stated)	23.2%

Structure (SMILES)	inhibition
Cc1ccc(NC(=S)N2CCN(S(=O)(=O)c3c(F)cccc3F)CC2)cc1C	11.5%
COc1ccc(S(=O)(=O)N2CCOC2CNC(=O)C(=O)NCCc2ccc(OC)c(OC)c2)cc1C (configuration not stated)	52.2% (active)
O=C(Nc1ccc2c(c1)OCCO2)c1cccc(S(=O)(=O)N2CCCCC2)c1	18.2%
Fc1ccccc1CNc1cc(Cl)cc(Cl)c1	5.3%
CCc1ccc(NC(=S)N2CCCC(C(F)(F)F)C2)cc1 (configuration not stated)	13.4%
O=C(O)c1cccc(N2C(=O)/C(=C/c3ccc(SCc4ccc(Cl)cc4)o3)SC2=S)c1	67.9% (active)
O=C(C1=C(c2ccccc2)C(=O)c2ccccc2C1=O)c1ccccc1	71.6% (active)
CCCN1Cc2cccc(C(=O)N3CCN(c4ccccc4)CC3)c2C1=O	1%
COC(=O)c1cccc(NC(=S)N2CCCCC2)c1	-3.2%
Cc1ccc(NC(=O)CCNC(=O)c2ccco2)cc1F	-1.2%
CC(NC(=O)Cc1ccccc1[N+](=O)[O-])c1ccccc1 (configuration not stated)	7.4%
Cc1ccc(NC(=O)c2cc3c(s2)CCC3)cc1S(=O)(=O)N1CCOCC1	8.8%
CC(C)CC[n+]1ccn(C2=C([O-])c3ccccc3C(=O)/C2=N\S(=O)(=O)c2ccccc2)c1	47%
Cc1ccc2nc(-c3cccnc3)c(Nc3ccccc3C)n2c1	4.7%
Cc1cc(C)c(C(=O)COc2cccnc2[N+](=O)[O-])cc1C	24.3%
O=C1C2C3C=CC(C4CC34)C2C(=O)N1/N=C/c1ccc(-c2ccc(Cl)cc2[N+](=O)[O-])o1 (configuration not stated)	7.4%
COc1cc2c(C#N)c(N3CCN(C)CC3)nc(N)c2c(N)n1	34.6%
O=C(O)c1ccccc1C(=O)Nc1ccc(Br)c2cccnc12	53.1% (active)
O=C(CCNc1ccc(Cc2ccncc2)cc1)c1cccc([N+](=O)[O-])c1	47.7%
O=C1CCCC2=C1C(c1ccccc1)CC(=O)N2c1ccc(F)cc1F (configuration not stated)	5.4%
COC(=O)c1ccc(CSCC(=O)Nc2ccccc2)cc1	6.4%
CC(C)C(=O)NC(Nc1cccc2cccnc12)C(Cl)(Cl)Cl (configuration not stated)	41.4%

Structure (SMILES)	inhibition
C=CCOc1c(Cl)cc(CNc2ccc3[nH]c(=O)[nH]c3c2)cc1OC	35%
O=C(Nc1ncc(Cc2cccc(Cl)c2Cl)s1)c1ccc([N+](=O)[O-])cc1	-1%
CCOC(=O)C1=C(CSc2nc(C)cc(C)c2C#N)OC(N)=C(C#N)C1c1cccs1 (configuration not stated)	55.7% (active)
Cc1cc(N=Cc2c(O)ccc3ccccc23)no1	66.9% (active)
COc1ccc(/C=C(\C#N)c2nc3ccc(C)cc3[nH]2)cc1Oc1ccc(C(F)(F)F)cc1[N+](=O)[O-]	1.7%
CC(C)N(C(=O)Cn1cc(SCC(N)=O)c2ccccc21)C(C)C	-4.4%
O=c1c2c(nc3nc(NCc4ccccc4Cl)[nH]n13)CCC2	-5.2%
c1ccc(Nc2ccc3c4c(cccc24)CC3)cc1	17.7%
CCCCCCCSc1nnc(-c2ccccc2N)c(=O)[nH]1	13.6%
COc1cc2c(C#N)c(N3CCN(c4ccccc4OC)CC3)nc(N)c2c(N)n1	54% (active)
CC(=O)c1ccc(NC2OC(C)C(O)C(O)C2O)cc1 (configuration not stated)	20.1%
N#CCCCN1C(=O)C(=C(C#N)C#N)c2ccccc21	59.5% (active)
Cc1[nH][nH]c(=O)c1C(c1ccc(-c2ccc(Cl)c(Cl)c2)o1)c1c(C)[nH][nH]c1=O	-45.1%
CCOc1ccc(-c2csc(NC(=O)CSC3=NC(=O)CN3C(C)=O)n2)c2ccccc12	14.8%
COc1cc(C2C3C(=O)N(Cc4ccccc4)C(=O)C3ON2c2ccccc2)cc(OC)c1OC (configuration not stated)	7.3%
CCOC(=O)Nc1ccc(Oc2ccccc2)cc1	4.8%
CCOC(=O)c1sc(NC(=O)c2ccccc2F)c(C(N)=O)c1C	56.6% (active)
Cc1noc(C)c1C(=O)Nc1sc2c(c1C(N)=O)CCC2	0.1%
O=C(Oc1ccc(Cl)c2ccccc12)N1CCCCC1	-3.1%
Cc1ccc2nsnc2c1S(=O)(=O)Nc1cccc2nsnc12	50.1% (active)
CC(=O)Nc1ccc(-c2nc(C)c(C(C)=O)n2O)cc1	22.6%
O=C(NC1CCCC1)C(c1cc2c(cc1[N+](=O)[O-])OCO2)N1CCCC1 (configuration not stated)	23.9%

Structure (SMILES)	inhibition
CC1(C)CC(=O)C(N=Nc2cc(Cl)c(Cl)c(Cl)c2)=C(O)C1	-3.4%
CN(C)C(=O)c1cn(-c2ccccc2)nc1-c1cccs1	-7.1%
Cc1cc(=O)[nH]c2c(N=Nc3ccc(O)cc3)c(N)nn12	45.7%
COC(=O)C1=C(C)NC(C)=C([N+](=O)[O-])C1c1ccccc1C(F)(F)F (configuration not stated)	-0.9%
COC(=O)CNC(=O)c1cccc(Cl)c1	-5%
C=C1c2ccccc2NC(=S)N1Cc1ccc2c(c1)OCO2	-15.3%
CCc1ccccc1NC1Nc2cc(C)nn2S1 (configuration not stated)	27.6%
CCSc1nnc(NC(=O)CSc2nc(CC)nc3c2c(=O)n(C)c(=O)n3C)s1	6.7%
COC(=O)CS(=O)(=O)c1cc([N+](=O)[O-])ccc1NC(=O)OC	13.9%
CCc1nnc(N/N=C/c2ccccc2F)n1N	5.2%
O=C(Nc1ccc(N=Nc2ccccc2)c(NC(=O)C2CCCO2)c1)C1CCCO1 (configuration not stated)	9%
CCN(CC)C(=O)c1ccc2c(c1[N+](=O)[O-])C(=O)c1ccccc1C2=O	29.5%
COc1cc(/C=C/C(=O)Nc2cc(S(=O)(=O)N3CCOCC3)ccc2N2CCCC2)cc(OC)c1OC	19.5%
CC(=O)Nc1ccc(/C=C(\C#N)C(=O)NC2CCCCC2)cc1	4.7%
Cc1cccn2c(=O)c(C=Nc3ccccc3)c(NCc3ccco3)nc12	-12.9%
Cc1cc(C)nc(N2N=C(C(C)(C)C)CC2=O)n1	-15%
CN1c2ccccc2N(C)C1(C)c1ccccc1	31.1%
Cc1cc2cc(C=O)c(Cl)nc2cc1C	58.2% (active)
O=[N+]([O-])c1ccc(Cl)c(C2Nc3cccc4cccc(c34)N2)c1	60.2% (active)
